# Bioassay records: PubChem BioAssay, National Center for Advancing Translational Sciences (NCATS)
# Luc counter: blocks Kinase-Glo luciferase, a counter-screen artifact; Q27757; Kinase-Glo luciferase, ATP luminescence, 8 min; Potency, µM (highest dose often 38.3 µM), most hits filed as inhibitors; actives 0.28% (n = 200,000); AID 1379; note: nearly all actives have a fitted effect of over 60% in size
#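 Substrate mix (final 50 mM imidazole pH 7.2, 50 mM KCl, 7 mM MgCl2, 10 uM ATP, 0.01% Tween 20, 0.05% BSA) plus pin-tool compound, then Kinase-Glo detection mix; 8 min ambient, luminescence read.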
# VP16 counter: Gal4-VP16 reporter inhibition counter-screen | Drosophila S2 Gal4-VP16 UAS-luciferase, luminescence, 20 h | Potency, µM (titrated, usually from 53.6 µM), most hits filed as inhibitors | actives 3.5% (n = 310,000);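 note: Gal4-VP16 expression switched on by copper sulfate through the metallothionein promoter; nearly all actives have a fitted effect of over 50% in size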
# RORg inh: blocks mouse ROR gamma transcriptional activity | P51450 | Drosophila S2 Gal4-RORgamma UAS-luciferase reporter, 20 h | Potency, µM (highest dose often 53.6 µM), hits mostly inhibitors | actives 5.4% (n = 310,000) | AID 2551; note: nearly all actives have a fitted effect of over 60% in size
# Target sequence (P51450 whole entry, looked up, the tested form may be a part): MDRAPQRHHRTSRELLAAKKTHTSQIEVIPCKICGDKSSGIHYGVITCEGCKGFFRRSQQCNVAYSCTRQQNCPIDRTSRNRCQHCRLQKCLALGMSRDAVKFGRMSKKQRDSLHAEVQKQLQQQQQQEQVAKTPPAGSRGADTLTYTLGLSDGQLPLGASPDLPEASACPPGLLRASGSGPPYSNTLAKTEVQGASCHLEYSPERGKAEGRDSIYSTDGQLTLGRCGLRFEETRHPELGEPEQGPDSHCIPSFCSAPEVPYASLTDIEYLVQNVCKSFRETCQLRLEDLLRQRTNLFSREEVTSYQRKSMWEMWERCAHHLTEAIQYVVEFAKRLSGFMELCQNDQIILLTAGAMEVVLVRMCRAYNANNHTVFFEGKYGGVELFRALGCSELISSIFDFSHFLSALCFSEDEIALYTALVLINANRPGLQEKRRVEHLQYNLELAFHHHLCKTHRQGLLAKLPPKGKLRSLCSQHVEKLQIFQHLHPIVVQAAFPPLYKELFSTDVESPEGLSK
#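 Luciferase reporter read in Schneider cells carrying Gal4-RORγ (mouse) and UAS-Photinus luciferase; cells given compound 1 h before 700 uM copper sulfate induction, then incubated 20 h at ambient temperature.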
# Numbers stand for hits; – = inactive; ? = inconclusive; · = no result given; [ ] = dose if it differs, or a comment. Compounds with a hit are over-represented: about 6.2% of the library has one in this group of screens. Calls come from the whole dose curve; as a rule, active = well fitted curve in the direction sought with a large enough effect; inconclusive = small, poorly fitted or top-dose-only effect, or another doubt; inactive = no such curve, though single readings can be large; an effect the other way counts as inactive or inconclusive.
SMILES,Luc counter,VP16 counter,RORg inh
Cc1cc(C)nc(N2CCN(S(=O)(=O)c3ccc(F)cc3)CC2)n1,·,–,–
Cc1cccc(NC(=O)CSc2nnc(C)c(C)n2)c1,·,–,–
CN(C)Cc1ccccc1-c1nc(NCc2ccccc2)c2ccccc2n1,–,–,–
CCN(CC)S(=O)(=O)c1ccc(N/N=C/c2ccc(O)cc2)nc1,–,–,–
Cc1ccc(S(=O)(=O)Nc2cccc3ncccc23)cc1,·,–,–
O=C(Cn1c(=S)[nH]c2ccccc2c1=O)N1CCN(c2ccc(F)cc2)CC1,–,–,?
Clc1ccccc1C(Nc1ncccn1)Nc1ncccn1,–[7.66 µM],·,·
CCNC(=O)NC(=O)C(C)On1nnc2ccc(S(=O)(=O)N(CC)CC)cc21 (stereo not given),–,–,–
O=C(CSCc1ccc(Cl)cc1)Nc1cccc(C(=O)Nc2ccccc2C(=O)O)c1,–,–,–
CCOc1ccc(C(C)NC(=O)c2cc(=O)[nH]c3ccccc23)cc1OCC (stereo not given),·,–,–
O=C(NCc1ccc2c(c1)OCO2)c1cc(-c2ccc(Cl)cc2Cl)on1,–,–,–
Cc1ccc(S(=O)(=O)N2CCN(C(=O)c3cccs3)CC2)c(C)c1,–,–,–
CC(C)N(C(=S)NC1CC2CCC1C2)c1ccccc1 (stereo not given),–,–,?
COc1ccc(/C=C2\NC(=O)C(C=NCc3ccccc3)=C2O)cc1,–,–,–
COc1cccc([C@@H]2Oc3ccc(OC)cc3C[C@H]2OC(=O)N[C@H]2CCCc3ccccc32)c1,–,–,–
CCN1/C(=C/c2ccc3ccccc3[n+]2CC)C=Cc2ccccc21,–,2.8µM,8.9µM
CCCS(=O)(=O)N1CCC(C(=O)NCc2ccc3c(c2)OCO3)CC1,–,–,–
COc1cc(SC)ccc1C(=O)Nc1ccc2c(c1)OCCO2,–,?,11µM
CC(=C/c1ccccc1)/C=N/NC(=O)c1ccccn1,·,10µM,8.91µM
COc1cccc(CN2CCC(CO)(CC3CCCCO3)CC2)c1 (stereo not given),–,–,–
O=C(c1ccccc1)N1N=C(C(F)(F)F)CC1(O)c1ccc(F)cc1 (stereo not given),·,?,20µM
CCOC(=O)/C=C/S(=O)(=O)c1ccc(NC(C)=O)cc1,–,3.5µM,3.5µM
CCS(=O)(=O)c1ncc(Cl)c(C(=O)Nc2ccc(S(=O)(=O)N3CCC(C)CC3)cc2)n1,·,4.5µM,3.2µM
O=C(NC(=S)N(CCO)Cc1ccccc1)c1cc(Br)ccc1Cl,–,1.8µM,0.79µM
COc1ccc(C(C(=O)NC(C)(C)C)N(Cc2ccco2)C(=O)CCC(=O)Nc2ccccn2)cc1 (stereo not given),·,–,–
SMILES,Luc counter,VP16 counter,RORg inh
CCOC(=O)C1CCN(C(=O)c2cccs2)CC1,–,–,–
Cc1ccnc(NC(=S)NC(=O)c2cccs2)c1,–,4µM,2.2µM
CCC(=O)NC1=C(Nc2ccc(N)cc2)C(=O)c2ccccc2C1=O,·,?,13µM
Cc1[nH]n(-c2ccccc2)c(=O)c1N=Nc1ccccc1O,–,4.5µM,2µM
Cc1ccc(OCc2ccc(C(=O)NCc3cccnc3)cc2)cc1C,–,–[10 µM],–
COc1ccc(NC(=S)NN(C)C(=S)Nc2ccc(OC)cc2)cc1,–,?,7.9µM
O=C(N/N=C/c1cccs1)c1cc(-c2cccc3ccccc23)n[nH]1,–,5.01µM,5.01µM
O=c1[nH]c(=S)c2ncn(-c3ccccc3)c2[nH]1,·,–,–
CCCC(=O)NC(=S)Nc1cccc(Cl)c1N1CCCCC1,–,1µM,0.63µM
CC1(c2ccccc2Br)NC(=O)N(CC(=O)Nc2ccc(S(N)(=O)=O)cc2)C1=O (stereo not given),·,–,?
CCN(CC)C(=S)Nc1ccc2nc3n(c(=O)c2c1)CCCCC3,–,–,–
CSc1ncnc2c1ncn2[C@@H]1O[C@@H](CO)[C@H](O)O[C@@H]1O,–[7.66 µM],·,·
O=C(CN1C(=O)S/C(=C\c2cccc(Cl)c2)C1=O)NC1C=CS(=O)(=O)C1 (stereo not given),·,–,7.94µM
CC(=O)OC[C@H]1O[C@@H](O/N=C2/[C@H]3O[C@@H]3[C@@H](O)[C@H]3[C@H]2CCn2c(=O)n(-c4ccccc4)c(=O)n23)[C@H](OC(C)=O)[C@@H](OC(C)=O)[C@@H]1OC(C)=O,·,–[10 µM],–[10 µM]
Cc1cc(C(=O)COC(=O)c2ccc[nH]c2=O)c(C)n1C1CC1,–,–,–
CCOc1ccccc1OCCC(=O)Nc1ccc(F)c(Cl)c1,–,?,?
COc1ccc(-c2nnc(NC(=O)c3ccc(F)cc3)o2)cc1,–,?,0.11µM
O=C(Cn1nc(C(F)F)cc1C(F)F)NNC(=S)Nc1ccc(F)cc1,–,–,–
CC(NCc1ccccc1Cl)C(=O)Nc1ccc(C#N)cc1 (stereo not given),–,–,–
COc1cccc(/C=N/NC(=O)CNC(=O)C2COc3ccccc3O2)c1O (stereo not given),–,0.45µM,0.35µM
CC(=O)c1cc(C)ccc1OC(=O)CN1C(=O)c2ccccc2C1=O,·,–,–
Cc1cnn(-c2nc(-c3ccccc3)cc(-c3ccccc3)n2)c1,–,11.2µM,3.16µM
CS(=O)(=O)N(CC(=O)O)c1ccccc1,–,·,·
CCNC(=S)NNC(=S)NCc1ccccc1,–,?,7.1µM
CSc1nsc(SCC(=O)Nc2ccc(C(N)=O)cc2)n1,·,?,3.16µM
SMILES,Luc counter,VP16 counter,RORg inh
CC(C)n1c(=S)[nH]c2ccccc2c1=O,–,4µM,?
O=C(Nc1ccccc1)/C(=C\c1cccs1)NC(=O)c1ccccc1,–,?,–
Cc1cccc(N(C)C(=O)CN(C)S(=O)(=O)c2ccc3c(c2)c(=O)n(C)c(=O)n3C)c1,·,–,–
CCOc1cc2[nH]c(=S)n(CCc3ccc(OC)c(OC)c3)c(=O)c2cc1OCC,–,–,–
Cc1cc2nc(C3CCCN(C(=S)Nc4ccccc4)C3)[nH]c2cc1C (stereo not given),–,?,13µM
C(=N\Nc1nc(-c2ccccn2)nc2ccccc12)/c1ccccc1,·,0.5µM,0.089µM
Cc1ccc(NC(=O)c2ccc(S(=O)(=O)N3CCOCC3)cc2)cc1,·,–,–
CC(C)c1ccc(C(=O)NCCCNC(=O)c2cnccn2)cc1,·,–,–
Cc1cc(C)n(-c2nnc3c4ccccc4n(C)c3n2)n1,·,?,3.2µM
COc1ccc(/C=C/C(=O)c2c(C)nc3ccccn23)cc1,–,–,–
O=C(Cc1ccccc1)NC(=S)Nc1ccc(OC(F)F)cc1,·,11µM,20µM
COC(=O)c1c(NC(=S)NN2CCOCC2)sc2c1CCCC2,·,4µM,1.3µM
CO,·,–,–
COc1ccccc1-n1cc(-c2ccc(Cl)cc2)[nH]c1=O,–,–,–
COC(=O)C1=NN(C(=O)c2ccccc2)C(C)(O)C1 (stereo not given),–,–,–
Cc1cccc2c1N(CCOc1ccc(C(C)(C)C)cc1)C(=O)C2=O,–,?,–
CCCC(=O)Nc1ccc(C(=O)n2ccc(C)n2)cc1,–,–,–
COc1ccc(C(=O)N2CCC[C@@]3(CCN(C(=O)Nc4cccc(F)c4)C3)C2)cc1,–,–,–
C=CCn1c(SCc2cc(=O)n3ccsc3n2)nc2sc(C)c(C)c2c1=O,–,–,–
COc1ccc([C@@H]2[C@@H]3C(=O)N(C(C)(C)C)C(=O)[C@@H]3[C@]3(C)C(=O)N(c4ccc(C)cc4)C(=O)N23)cc1,·,–,–
Cc1[nH]n(-c2ccccc2)c(=O)c1N=Nc1ccccc1C(=O)O,·,–,–
Nc1nc(N)c(N=Nc2ccc(C(=O)O)c(O)c2)c(N)n1,–[7.66 µM],·,·
Cc1ccc(NC2Sc3ccccc3NC2=O)cc1 (stereo not given),–,?,11µM
CSCCNC(=O)c1ccc2nc(C3CCCCC3)oc2c1,·,–,?
